Hit rate of the full screen: of about 1,500 compounds, about 460 (31%) were called active. Another 1% or so got no clear call; they are omitted. Only a sample is shown. Potency and affinity values are given separately. Unmarked numbers belong to inactive results.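 The calls were made as follows: active = curve reaches 40% activation over neutral controls at an AC40 no higher than the top valid tested concentration; inconclusive = no clear call, values can overlap the other calls; inactive = signal moving opposite to the expected increase, and the rest.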

This assay can be described thus: activators of glucose-dependent insulin secretion, dose response, cell-based, INS-1E, Gaussia luciferase, luminescence, cherry-pick, set 2 (AID 977607).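 Also: 0% = median of the plate neutral control wells.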 The note with it: INS-1E GLuc insulin secretion reporter, 2-3 h, active compounds read high; at 35 µM, 100% = signal doubled over neutral wells unless noted.
As to `CCn1nnnc1NCc1ccc(OCc2c(F)cccc2Cl)c(OC)c1`, the max activation was -22.7% [at 1.2 µM, 100% = signal doubled over neutral wells].
The result for `O=c1c(Cc2ccc(Cl)cc2Cl)c(O)ccn1CC(F)(F)F` reads 17.3%; that for `COc1ccc(CNC(=O)C2Cc3c(-c4ccccc4)ccnc3O2)cc1OC` (stereo not given), -21.6% [at 11 µM, 100% = signal doubled over neutral wells].
Turning to `C/C(Cl)=C\Cn1c(N2CCCC2)nc2c1c(=O)n(C)c(=O)n2C`, the max activation was -30.4% [at 1.2 µM, 100% = signal doubled over neutral wells].
On to `CCNc1nc(NCC)nc(N(C#N)C(C)C)n1`, for which the max activation is 28.6% [at 11 µM, 100% = signal doubled over neutral wells].
For `Cc1nc2ccccc2c2nc(NC(=O)C(F)(F)F)nn12`, the max activation is -15.5% [at 11 µM, 100% = signal doubled over neutral wells].
As to `CN(C)c1ccc(/C=N/NC(=O)c2ccccc2Cl)cc1`, the max activation is -9.59% [at 0.046 µM, 100% = signal doubled over neutral wells].
The result for `CC(C)Oc1ccc(Br)cc1C(=O)N/N=C/c1c[nH]c2ccccc12` reads -45.1%.
For the compound `NC(=O)c1ncn([C@@H]2O[C@H](C(=O)N[C@H](Cc3ccccc3)C(=O)O)[C@@H](O)[C@H]2O)n1`, the max activation was -32.5%.
Consider `COc1ccc(N2CCN(C(c3cccs3)C(C)NC(=O)C(=O)N3CCOCC3)CC2)cc1` (stereo not given), for which the max activation was -16.6% [at 3.8 µM, 100% = signal doubled over neutral wells].
As for `Cc1ccc(NC(=O)CC2S/C(=N/N=C/c3c[nH]c4ccccc34)NC2=O)cc1` (stereo not given), the max activation was 19.8% [at 3.8 µM, 100% = signal doubled over neutral wells].
Turning to `Cc1ccc(CC2S/C(=N/c3ccccn3)NC2=O)cc1` (stereo not given), the max activation was -16.1% [at 0.42 µM, 100% = signal doubled over neutral wells].
The result for `CCOC(=O)N1CCN(S(=O)(=O)N2CCCC(C(=O)NCc3cc(OC)ccc3OC)C2)CC1` (stereo not given) reads -20.8% [at 1.2 µM, 100% = signal doubled over neutral wells].
In the case of `CC(=O)Nc1sc(C)c(C)c1C(=O)OCC(=O)Nc1cc(S(C)(=O)=O)ccc1Cl` it was -22.2%; in that of `CCOC(=O)c1c(NC(=O)c2ccoc2C)sc(C(=O)N(C)C)c1C`, 12.6%.
In the case of `O=c1[nH]c(CN2CCN(c3ccc(O)cc3)CC2)nc2scc(-c3ccc(Cl)cc3)c12` it was -25.6%.
On to `CCOc1ccc(C(C)=O)cc1COC(=O)CN1C(=O)NC2(CCCC2)C1=O`, for which the max activation was -28.5% [at 0.005 µM, 100% = signal doubled over neutral wells].
As for `COc1ccc2ccc(=O)oc2c1CC=C(C)C`, the max activation is -13.3% [at 0.015 µM, 100% = signal doubled over neutral wells].
For the compound `COc1ccc(CNC(=O)COC(=O)c2cc(C)nc3ccccc23)cc1`, the max activation was 16.2%.
For `CCOC(=O)Cn1c(=O)n(Cc2ccc(OC)cc2)c(=O)c2cccnc21`, the max activation is -22.7% [at 0.005 µM, 100% = signal doubled over neutral wells].
As to `CCOC(=O)c1oc2ccccc2c1NC(=O)c1ccco1`, the max activation is -17.8% [at 0.135 µM, 100% = signal doubled over neutral wells].
`CCOC(=O)c1c(C)[nH]c(C(C)=NNC(=O)c2cccs2)c1C`: the max activation is -42% [at 11 µM, 100% = signal doubled over neutral wells].
On to `CNC(=O)C(=O)NCC1OCCCN1S(=O)(=O)c1ccc(F)cc1C` (stereo not given), for which the max activation is -17.8% [at 0.005 µM, 100% = signal doubled over neutral wells].
For the compound `CC(C)NC(=O)C1(C)CCN1Cc1cccc(C#N)c1` (stereo not given), the max activation is -13.6% [at 0.0016 µM, 100% = signal doubled over neutral wells].
The result for `COc1ccc(-c2cccc(C(=O)Nc3ccc(C)cc3)c2)cc1` reads 26.8%; that for `Cc1cccc(C(=O)NC(=S)NNC(=O)COc2c(C)cccc2C)c1`, -26.2% [at 11 µM, 100% = signal doubled over neutral wells]; that for `Cc1ccc(-n2nnnc2SCc2ccc(C(=O)O)cc2)cc1C`, -23.5% [at 3.8 µM, 100% = signal doubled over neutral wells].
The result for `N#Cc1sc2nc(C3CC3)cc(-c3ccccc3)c2c1N` reads -14.8% [at 0.015 µM, 100% = signal doubled over neutral wells].
Regarding `N#CC1=C(N)Oc2nc(-c3ccccc3)[nH]c2C1c1cccnc1` (stereo not given), the max activation is -20.8% [at 0.005 µM, 100% = signal doubled over neutral wells].
On to `O=C1CSC(c2cccc(O)c2)N1Cc1ccccc1` (stereo not given), for which the max activation was -24.7% [at 0.005 µM, 100% = signal doubled over neutral wells].
For `C/C=C/c1ccc(OCCN2C(=O)NC(C)(C)C2=O)c(OC)c1`, the max activation is -11.4% [at 0.005 µM, 100% = signal doubled over neutral wells].
For `CCn1ccc(C(=O)Nc2ccccc2SC)n1`, the max activation was -10.4% [at 0.046 µM, 100% = signal doubled over neutral wells].
In the case of `O=S(=O)(NCc1ccccc1)c1ccc(S(=O)(=O)N2CCCCC2)cc1`, the max activation is -11.7% [at 3.8 µM, 100% = signal doubled over neutral wells].
Consider `NS(=O)(=O)c1ccc(CNC(=O)c2cc(S(=O)(=O)N3CCOCC3)ccc2N2CCCC2)cc1`, for which the max activation is -17.8% [at 0.0016 µM, 100% = signal doubled over neutral wells].
On to `CNS(=O)(=O)c1ccc2c3c(cccc13)C(=O)N2`, for which the max activation was 19.7%.

Source of the values: PubChem BioAssay AID977607 (Broad Institute, 2014).
